Among the data in PubChem BioAssay (NCI) are growth values, retold here.

This is part of a sample that, as a whole, favours compounds with a hit. Of some 83,000 tested, about 20% had one in any assay.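 Testing used 96-well plates and a 48-hour single-concentration exposure. Example: -40 means 40% of the starting cells died.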 Activity calls are given as the source filed them.

This experiment relates to HOP-92 NSCLC. Kind of experiment: NCI-60 one-dose screen, 48 h (100 = growth as untreated, 0 = no growth, -100 = all killed). Particulars: 10 µM unless noted. On the procedure:
Growth inhibition of the HOP-92 human Non-Small Cell Lung tumor cell line is measured as a screen for anti-cancer activity. Cells are grown in 96 well plates and exposed to the test compound for 48 hours. Compounds are tested at a single concentration, which is 10^-5 M for most compounds. The reported endpoint is percent growth (GI% or GIPRCNT), where numbers from 0 - 100% represent growth inhibition, and numbers from -100% - 0 represent cell death. For example, a value of 40 represents 60% growth inhibition. A value of 0 means no net growth occurred over the course of the experiment. A value of -40 indicates 40% of cells at the beginning of the experiment died by the end of the experiment. A value of -100 means all cells are dead at the end of the experiment.
NCI-60 Human Tumor Cell Lines Screen was performed using the standard one-dose NCI protocol, which is described in more detail at https://dtp.cancer.gov/discovery_development/nci-60/default.htm.
Compounds with GIPRCNT values below 10 were considered active. Activity score was based on GIPRCNT using the following formula: […]
Score is 0 for GIPRCNT values of 100 or above, 50 for GIPRCNT values of 0, and 100 for GIPRCNT values of -100.
`Nc1nc(=S)c2ncn(C3OC(COC(=O)c4ccc(Cl)cc4)C(OC(=O)c4ccc(Cl)cc4)C3OC(=O)c3ccc(Cl)cc3)c2[nH]1` (stereo not given): the growth is 82.7% (inactive).
Next, `O=C1/C(=C\c2cccc(OCCCCCOc3ccc(Cl)cc3)c2)N=C2SCCCN12`: 48.1% (inactive); `C=C1CC[C@@H]2[C@](C)(COC(C)=O)[C@H](OC(C)=O)CC[C@@]2(C)[C@@H]1C/C=C1/C(=O)OC[C@H]1OC(C)=O`: 71.9% (inactive).
As for `Cc1c(N)ccc(-c2ccc(N)c(C)c2S(=O)(=O)O)c1S(=O)(=O)O`, the growth was 86.1% (inactive).
In the case of `COc1ccc2nc3cc(Cl)ccc3c(Nc3ccc(N(C)C)cc3)c2c1`, the growth is 76.3% (inactive).
Take `COc1cc2c(Oc3ccc(NC(=O)C4(C(=O)Nc5ccc(F)cc5)CC4)cc3F)ccnc2cc1OCCCN1CCOCC1`: the growth was -58.2% (active).
Regarding `CC(=O)C1CC(C)CCC1C(C)C` (stereo not given), the growth is 47.4% (inactive).
For `CC[C@H](Nc1ncnc2nc[nH]c12)c1nc2cccc(F)c2c(=O)n1-c1ccccc1`, the growth is 49.2% (inactive).
For `Cc1cc(N2CCOCC2)nc(N(CCNc2ccnc3cc(Cl)ccc23)Cc2cccs2)n1`, the growth was 15.6% (inactive).
With `C/C=C/C=N/NC(=S)Nc1ccccc1`, the growth was 93% (inactive).
With `Clc1ccc(Nc2nccc(Nc3ccc4[nH]ncc4c3)n2)cc1`, the growth was -0.955% (active).
In the case of `CC(=Nc1ccccc1)C1=C(O)C(Cc2ccccc2)NC1=O` (stereo not given), the growth was -9.07% (active).
Next, `CC12O[C@H](C[C@@H](OC(=O)CCC(=O)O)[C@H]1O)n1c3ccccc3c3c4c(c5c6ccccc6n2c5c31)C(=O)NC4=O`: 7.85% (active).
For `Cc1nn(-c2ccccc2)c2c1N=c1s/c(=C\c3cn(-c4ccccc4)nc3-c3ccc(Cl)cc3)c(=O)n1C(C)N2` (stereo not given), the growth is 66.7% (inactive).
As for `COc1cc2nc(Nc3cccc(Cl)c3)nc(N)c2cc1OC`, the growth is 40.6% (inactive).
Take `O=C(Nc1nc2cccc(-c3ccc(CN4CCS(=O)(=O)CC4)cc3)n2n1)C1CC1`: the growth is 96.3% (inactive).
For `CC(C)OP(=O)(CCC(=O)c1c[nH]c2ccccc12)OC(C)C`, the growth is 95.5% (inactive).
Take `NC(=O)Nc1cc(-c2cccc(F)c2)sc1C(=O)N[C@H]1CCCNC1`: the growth is -69.2% (active).
For `CCN(CCO)CCCOc1ccc2c(Nc3cc(CC(=O)Nc4cccc(F)c4)[nH]n3)ncnc2c1`, the growth was 23.2% (inactive).
With `N#CCNC(=O)c1ccc(-c2ccnc(Nc3ccc(N4CCOCC4)cc3)n2)cc1`, the growth is 46.9% (inactive).
As to `O=C(Nc1cn[nH]c1-c1nc2ccc(CN3CCOCC3)cc2[nH]1)NC1CC1`, the growth was -2.75% (active).
Next, `CCN(CC)CCNc1ccc(N=Nc2cnc3ccccc3c2)c2ccccc12`: -82.4% (active).
As to `CCOC(=O)C1=C(C)N=C2Sc3cc(OC(F)(F)F)ccc3N2[C@H]1c1ccccn1`, the growth is 68% (inactive).
Turning to `CNC(=O)CN1CCC(Oc2cc3c(Nc4cccc(Cl)c4F)ncnc3cc2OC)CC1`, the growth is 25.1% (inactive).
Next, `COC(=O)[C@@H](OC)[C@@H]1Cc2cc3cc(OC4CC(OC5CC(O)C(O)C(C)O5)C(O)C(C)O4)c(C)c(O)c3c(O)c2C(=O)[C@H]1OC1CC(OC2CC(OC3CC(C)(O)C(O)C(C)O3)C(O)C(C)O2)C(O)C(C)O1` (stereo not given in full): -15.6% (active); `C=CC(=O)Nc1cc2c(Nc3ccc(F)c(Cl)c3)ncnc2cc1C#CC(C)(C)N1CCN(C)CC1`: -91.3% (active); `CC1(O)CC(c2nc(-c3ccc4ccc(-c5ccccc5)nc4c3)c3c(N)nccn23)C1` (stereo not given): -13.2% (active).
As to `CO[C@H](C(=O)N[C@@H](CCCCNC(=O)OCc1ccccc1)C(=O)OC(C)(C)C)[C@@H]1Cc2cc3cc(OC4CC(OC5CC(O)C(O)C(C)O5)C(O)C(C)O4)c(C)c(O)c3c(O)c2C(=O)[C@H]1OC1CC(OC2CC(OC3CC(C)(O)C(O)C(C)O3)C(O)C(C)O2)C(O)C(C)O1` (stereo not given in full), the growth is -82.6% (active).
For `COc1ccc(-c2cnc(-c3ccc(Cl)cc3)[nH]2)cc1OC`, the growth was 25.8% (inactive).
Take `CCNC(=O)Nc1nc2ccc(Oc3ccnc(C(=O)NC)c3)cc2s1`: the growth is 70.6% (inactive).
Take `O=C(Cc1ccc(/C=C/C(=O)c2ncc[nH]2)cc1)Nc1ccc(S(F)(F)(F)(F)F)cc1`: the growth is 97% (inactive).
The same measure for `Cn1ccnc1C(=O)/C=C/c1ccc(CC(=O)Nc2ccc(Br)cc2)cc1`: 61.1% (inactive).
For `CC1(C)NC(=O)c2[nH]c3c(Cl)c(Cl)ccc3c2C1C#N` (stereo not given), the growth is 54.3% (inactive).
For `CCc1cc2c(cc1N1CCC(N3CCOCC3)CC1)C(C)(C)c1[nH]c3cc(C#N)ccc3c1C2=O`, the growth is -10.9% (active).
With `ClCc1ccc(-c2ccc(Cn3cnc4nc(Cl)nc(Cl)c43)cc2)cc1`, the growth is 25.8% (inactive).
Next, `CCOC(=O)C1=C(C)NC(=O)NC1c1cc(=O)oc2ccc(C)cc12` (stereo not given): 95.6% (inactive); `O=C(NCCO)Nc1ccc(-c2nc(N3CCOCC3)c3cccn3n2)cc1`: -21.4% (active); `COc1cc2c(Nc3ccc(Br)cc3F)ncnc2cc1OCC1CCN(C)CC1`: -12.9% (active).
With `COc1cc2c(cc1OCCCCCN1CCN(c3ncnc4ccccc34)CC1)N=CC1CCCN1C2=O` (stereo not given), the growth is -63.8% (active).
Regarding `CCN1CCN(Cc2ccc(Cc3ncc(F)c(-c4cc(F)c5nc(C)n(C(C)C)c5c4)n3)nc2)CC1`, the growth is 50% (inactive).
